Laboratory results as given in PubChem BioAssay (Tox21).
“And” between values parts separate entries of the source, which are not always exact repeats. Equal entries are not always repeated. Inconclusive results are not listed. Where a call stands in place of a potency, no number is given. Some structures have more than one record in an assay (separate samples or runs), and their calls can disagree. The source made the active and inactive calls. Unless noted, the call rests on the fitted dose curve; in most records, active means well fitted curve in the direction sought with a large enough effect in the repeat runs; inconclusive means weak or mixed curves; inactive means no such curve, though single readings can be large; an effect the other way counts as inactive or inconclusive.

Experiments:
[1] = qHTS assay to identify small molecule agonists of the RXR signaling pathway - cell viability counter screen (AID 1159529); conditions: RXR-alpha-bla HEK293T viability, CellTiter-Glo, 16 h; series mostly up to 76.8 µM; further: nearly all actives have a fitted effect of over 50% in size; further: potency means the concentration at half of the fitted maximal effect
Summary of the method: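 In this parallel viability measure, GeneBLAzer RXR-alpha HEK 293T cells (2% charcoal-stripped FBS) were given a 5 hr preincubation, treated with compounds 16 hr at 37 C, and read by CellTiter-Glo luminescence.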

[2] = qHTS assay to identify small molecule antagonists of the retinoid acid receptor (RAR) signaling pathway - cell viability counter screen (AID 1159551); conditions: C3RL4 cells viability, ATP luminescence (CellTiter-Glo), 6 h; series mostly up to 92.4 µM; further: nearly all actives have a fitted effect of over 35% in size; further: potency means the concentration at half of the fitted maximal effect
Summary of the method: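 Cells (C3RL4) are plated, incubated overnight, dosed with compound in DMSO, then given retinol at 1 uM final. After 6 h at 37 C, CellTiter-Glo is added and luminescence read following 30 min at room temperature.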

[3] = qHTS assay to identify small molecule antagonists of the estrogen related receptor (ERR) signaling pathway from Tox21 library - cell viability counter screen (AID 1224834); conditions: ERR reporter cells viability, CellTiter-Fluor, 17.5 h; series mostly up to 92.4 µM; further: nearly all actives have a fitted effect of over 30% in size; further: potency means the concentration at half of the fitted maximal effect
Summary of the method: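 ERR cells, 2,000/well; 6 h settle at 37 C/5% CO2; pin-tool compound transfer in DMSO; 17.5 h at 37 C; CellTiter-Fluor, 30 min; fluorescence intensity.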

[4] = target: Luciferin 4-monooxygenase (Photinus pyralis) (UniProt P08659); experiment: qHTS assay to identify small molecule inhibitors of firefly luciferase (AID 1224835); further: nearly all actives have a fitted effect of over 25% in size; further: potency means the concentration at half of the fitted maximal effect; conditions: purified P. pyralis luciferase, luminescence inhibition; series mostly up to 115 µM
Luciferin 4-monooxygenase (Photinus pyralis), sequence (P08659 whole entry, looked up): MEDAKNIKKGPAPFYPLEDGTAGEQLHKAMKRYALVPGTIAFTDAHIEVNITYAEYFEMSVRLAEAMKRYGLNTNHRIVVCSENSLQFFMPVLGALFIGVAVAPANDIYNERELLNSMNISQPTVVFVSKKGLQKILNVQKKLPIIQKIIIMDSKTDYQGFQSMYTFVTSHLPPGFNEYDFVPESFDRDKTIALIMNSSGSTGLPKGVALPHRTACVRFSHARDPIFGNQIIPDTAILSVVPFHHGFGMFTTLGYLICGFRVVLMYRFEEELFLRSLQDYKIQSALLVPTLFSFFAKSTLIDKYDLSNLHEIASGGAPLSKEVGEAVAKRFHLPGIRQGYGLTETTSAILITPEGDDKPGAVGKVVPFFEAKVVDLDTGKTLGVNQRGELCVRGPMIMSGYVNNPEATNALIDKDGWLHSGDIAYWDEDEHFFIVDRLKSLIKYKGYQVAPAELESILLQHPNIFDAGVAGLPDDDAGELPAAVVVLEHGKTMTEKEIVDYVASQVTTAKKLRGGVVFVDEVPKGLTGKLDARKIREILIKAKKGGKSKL
Summary of the method: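 Inhibition of purified Photinus luciferase is measured by luminescence. Substrate levels (D-luciferin, ATP) sit at their KM values. Each compound is tested in a concentration series.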

[5] = qHTS assay to identify small molecule antagonists of the constitutive androstane receptor (CAR) signaling pathway - cell viability counter screen (AID 1224837); conditions: HepG2-CYP2B6-hCAR viability, CellTiter-Fluor, 23 h, co-treated with 50 nM CITCO; series mostly up to 92.4 µM; further: nearly all actives have a fitted effect of over 45% in size; further: potency means the concentration at half of the fitted maximal effect
Summary of the method: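 Viability was measured with CellTiter-Fluor in a HepG2 line carrying stably transfected hCAR and a CYP2B6-2.2kb construct. Cells were exposed for 23 hr at 37 C to 15 compound concentrations with 50 nM CITCO as agonist.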

[6] = target: Nuclear receptor subfamily 1 group I member 3 (Homo sapiens) (UniProt Q14994); experiment: qHTS assay to identify small molecule antagonists of the constitutive androstane receptor (CAR) signaling pathway (AID 1224838); conditions: HepG2-CYP2B6-hCAR luciferase, CITCO-stimulated, 24 h; series mostly up to 92.4 µM;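 further: HepG2 cells stably expressing hCAR with CYP2B6 luciferase reporter stimulated by CITCO; nearly all actives have a fitted effect of over 40% in size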; further: potency means the concentration at half of the fitted maximal effect
Nuclear receptor subfamily 1 group I member 3 (Homo sapiens), sequence (Q14994 whole entry, looked up): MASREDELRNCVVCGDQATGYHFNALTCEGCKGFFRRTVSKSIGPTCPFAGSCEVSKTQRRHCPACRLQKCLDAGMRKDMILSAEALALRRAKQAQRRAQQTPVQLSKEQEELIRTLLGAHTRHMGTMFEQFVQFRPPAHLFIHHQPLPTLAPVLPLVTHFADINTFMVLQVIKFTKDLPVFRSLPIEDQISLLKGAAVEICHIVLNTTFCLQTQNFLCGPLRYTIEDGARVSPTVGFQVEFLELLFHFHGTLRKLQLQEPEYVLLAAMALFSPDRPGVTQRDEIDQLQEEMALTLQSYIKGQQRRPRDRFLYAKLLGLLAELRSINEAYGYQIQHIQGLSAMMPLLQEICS
Summary of the method: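 Antagonist mode used CITCO at a final 50 nM to activate CAR in human hepatoma HepG2 cells carrying stable hCAR and a 2.2 kb CYP2B6 promoter-luciferase construct. Compounds were tested at 15 concentrations over 24 h, with luminescence as the end point.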

[7] = qHTS assay to identify small molecule antagonists of the estrogen related receptor signaling pathway with the pleiotropic PPARgamma coactivator (PGC) from Tox21 10K library - cell viability counter screen (AID 1224840; active means well fitted cell-killing curve with a large enough effect in the repeat runs, not every such curve was filed as active; further: nearly all actives have a fitted effect of over 40% in size; further: potency means the concentration at half of the fitted maximal effect); conditions: PGC/ERR reporter cells viability, CellTiter-Fluor, 17.5 h; series mostly up to 92.4 µM
Summary of the method: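 Multiplexed viability counter screen in the PGC/ERR cell line: cells treated with DMSO-dissolved compounds for 17.5 hours at 37 C, then viability measured as CellTiter-Fluor fluorescence.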

[8] = target: Thyrotropin receptor (Homo sapiens) (UniProt P16473); experiment: qHTS assay to identify small molecule agonists of the thyroid stimulating hormone receptor (TSHR) signaling pathway (AID 1224843; calls by dose curve; further: nearly all actives have a fitted effect of over 45% in size; further: potency means the concentration at half of the fitted maximal effect); conditions: TSHR-HEK293 cells, cAMP HTRF, agonist mode, 30 min; series mostly up to 92.4 µM
Thyrotropin receptor (Homo sapiens), sequence (P16473 whole entry, looked up): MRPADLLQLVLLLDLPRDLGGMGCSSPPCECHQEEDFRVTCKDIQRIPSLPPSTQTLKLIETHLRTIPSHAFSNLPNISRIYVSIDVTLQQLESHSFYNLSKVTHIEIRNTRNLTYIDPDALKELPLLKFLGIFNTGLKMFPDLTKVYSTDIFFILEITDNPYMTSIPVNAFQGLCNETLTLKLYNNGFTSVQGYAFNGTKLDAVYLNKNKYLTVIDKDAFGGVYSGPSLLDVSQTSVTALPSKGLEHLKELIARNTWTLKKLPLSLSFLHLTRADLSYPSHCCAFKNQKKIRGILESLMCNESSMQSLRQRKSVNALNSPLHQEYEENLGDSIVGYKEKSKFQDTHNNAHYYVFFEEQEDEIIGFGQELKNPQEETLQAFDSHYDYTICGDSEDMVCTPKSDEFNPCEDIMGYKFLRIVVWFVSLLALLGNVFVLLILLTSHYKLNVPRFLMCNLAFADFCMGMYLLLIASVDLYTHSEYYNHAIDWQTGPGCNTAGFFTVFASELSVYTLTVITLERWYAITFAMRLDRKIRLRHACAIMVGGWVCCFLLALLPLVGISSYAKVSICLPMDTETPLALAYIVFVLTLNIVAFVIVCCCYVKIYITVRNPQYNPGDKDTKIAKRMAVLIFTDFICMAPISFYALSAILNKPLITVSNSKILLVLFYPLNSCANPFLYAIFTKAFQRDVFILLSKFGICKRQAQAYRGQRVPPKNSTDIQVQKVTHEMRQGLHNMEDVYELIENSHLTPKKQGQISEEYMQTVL
Summary of the method: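 Agonist activity read as cAMP rise via d2/cryptate HTRF competition, 1 h room-temperature detection, in HEK293 cells expressing TSHR. Fifteen-point titrations, each run in triplicate, with a 30 min room-temperature incubation beforehand.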

[9] = qHTS assay to identify small molecule antagonists of the retinoic acid receptor (RAR) signaling pathway (AID 1159552; further: nearly all actives have a fitted effect of over 50% in size; further: potency means the concentration at half of the fitted maximal effect); conditions: C3RL4 RARE luciferase reporter, retinol-stimulated, 6 h; series mostly up to 92.4 µM
Summary of the method: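 C3RL4 RARE-luc cells, overnight plating; retinol 1 uM final added right after compound; 6 hr 37 C; luciferase read at 30 min RT.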

[10] = qHTS assay to identify small molecule agonists of the retinoic acid receptor (RAR) signaling pathway (AID 1159553); conditions: C3RL4 RARE luciferase reporter, agonist, 6 h; series mostly up to 73.3 µM; further: potency means the concentration at half of the fitted maximal effect
Summary of the method: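 Seed C3RL4 reporter cells at 1,000 per well and incubate overnight at 37 C. Add compounds in DMSO, incubate 6 hr. Add luciferase reagent, wait 30 min at room temperature, read luminescence.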

[11] = qHTS assay to identify small molecule agonists of the constitutive androstane receptor (CAR) signaling pathway - cell viability counter screen (AID 1224836); conditions: HepG2-CYP2B6-hCAR viability, CellTiter-Fluor, 23 h, PK11195 added to every well; series mostly up to 92.4 µM; further: nearly all actives have a fitted effect of over 45% in size; further: potency means the concentration at half of the fitted maximal effect
Summary of the method: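 Using CellTiter-Fluor, viability of HepG2 cells harbouring hCAR and CYP2B6-2.2kb was measured following 23 h incubation with a 15-concentration compound series plus PK11195 (0.75 uM final).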

[12] = target: Nuclear receptor subfamily 1 group I member 3 (Homo sapiens) (UniProt Q14994); experiment: qHTS assay to identify small molecule agonists of the constitutive androstane receptor (CAR) signaling pathway (AID 1224839); conditions: HepG2 hCAR CYP2B6-luciferase, agonist mode, 24 h; series mostly up to 92.4 µM; further: nearly all actives have a fitted effect of over 15% in size; further: potency means the concentration at half of the fitted maximal effect
Summary of the method: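 Double-stable HepG2 cells (hCAR, CYP2B6-2.2kb) seeded 4 h before compound addition. Exposure 24 h with 0.75 uM PK11195 final. Luciferase detected by ONE-Glo.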

[13] = qHTS assay to identify small molecule antagonists of the estrogen related receptor signaling pathway with the pleiotropic PPARgamma coactivator (PGC) from Tox21 10K library (AID 1224841; call rule not given here; further: actives are mostly falling curves and most rising ones were filed inactive; nearly all actives have a fitted effect of over 50% in size; further: potency means the concentration at half of the fitted maximal effect); conditions: PGC/ERR reporter cell line, ONE-Glo luciferase, 18 h; series mostly up to 92.4 µM
Summary of the method: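 Steps: plate 2,000 PGC/ERR cells per well; incubate 6 h at 37 C with 5% CO2; transfer compounds from DMSO stocks by pin tool; incubate 18 h at 37 C; add One-Glo; measure luminescence 30 min later.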

[14] = qHTS assay to identify small molecule agonists of the estrogen related receptor signaling pathway with the pleiotropic PPARgamma coactivator (PGC) from Tox21 10K library (AID 1224842); conditions: PGC/ERR reporter cell line, luciferase ONE-Glo, 18 h; series mostly up to 92.4 µM; further: nearly all actives have a fitted effect of over 15% in size
Summary of the method: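 Luminescence from One-Glo (30 min, room temperature) measured after PGC/ERR cells had 18 h at 37 C with pinned compound (23 nL in DMSO). Cells had been seeded at 2,000 per well and pre-incubated 6 h.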

[15] = qHTS assay to identify small molecule antagonists of the estrogen related receptor (ERR) signaling pathway - cell viability counter screen (AID 1224818); conditions: ERR reporter cell line viability counter screen; series mostly up to 46.1 µM
Summary of the method: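 ERR cells, 2,000/well; 6 h settle at 37 C/5% CO2; compound pin transfer (DMSO); 17.5 h at 37 C; CellTiter-Fluor, 30 min, fluorescence read.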

[16] = qHTS assay to identify small molecule antagonists of the estrogen related receptor signaling pathway with the pleiotropic PPARgamma coactivator (PGC) cell viability counter screen (AID 1224822;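 further: viability read after 17.5 h compound exposure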); conditions: ERR/PGC reporter cell line viability counter screen; series mostly up to 46.1 µM
Summary of the method: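 Multiplexed viability counter screen run in PGC/ERR cells treated with compounds for 17.5 h at 37 C; live-cell protease signal measured by CellTiter-Fluor fluorescence.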

| Compound | Potency [1] | Potency [2] | Potency [3] | Potency [4] | Potency [5] | Potency [6] | Potency [7] | Potency [8] | Potency [9] | Potency [10] | Potency [11] | Potency [12] | Potency [13] | Potency [14] | Potency [15] | Potency [16] |
| --- | --- | --- | --- | --- | --- | --- | --- | --- | --- | --- | --- | --- | --- | --- | --- | --- |
| CC(=O)CC/C=C(\C)CCC=C(C)C | inactive | inactive | inactive | inactive | inactive | inactive | inactive | inactive | – | – | – | – | – | – | – | – |
| O=C(Nc1ccc([N+](=O)[O-])cc1Cl)c1cc(Cl)ccc1O | – | – | 3.86 µM (active) and 1.3 µM (active) | 399 nM (active) and 301 nM (active) | 5.45 µM (active) and 3.26 µM (active) | inactive and 4.11 µM (active) | – | inactive | inactive | 43.3 nM (active) and 82 nM (active) | 6.86 µM (active) and 4.61 µM (active) | 1.54 µM (active) and 820 nM (active) | – | – | – | – |
| CC(C)OB(OC(C)C)OC(C)C | inactive | inactive | inactive | – | inactive | inactive | inactive | – | – | – | inactive | – | inactive | inactive | – | – |
| C=C(C)C1CC=C(C)CC1 (centres undefined) | inactive | inactive | inactive | inactive | inactive | inactive | – | – | – | – | inactive | inactive | – | – | – | – |
| CNCCCC12CCC(c3ccccc31)c1ccccc12 | 21.9 µM (active) and inactive | inactive | 61.1 µM (active) and inactive | – | – | 21.7 µM (active) and inactive | – | 4.33 µM (active) and 26.6 µM (active) | – | – | – | – | – | – | inactive | – |
| Cc1cccc(N(C)C(=S)Oc2ccc3ccccc3c2)c1 | – | inactive | inactive | inactive | inactive | inactive | inactive | inactive | inactive | 2.43 µM (active) and 13.3 µM (active) | – | – | – | – | – | – |
| OC(CCl)CCl | inactive | inactive | inactive | inactive | inactive | inactive | – | inactive | – | – | inactive | – | – | – | – | – |
| O=C(c1ccc(OCCN2CCCCC2)cc1)c1c(-c2ccc(O)cc2)sc2cc(O)ccc12 | 27.5 µM (active) and 23.9 µM (active) | inactive | 30.7 µM (active) and 48.6 µM (active) and 18.8 µM (active) | – | – | inactive | 24.4 µM (active) and 30.6 µM (active) | – | – | – | – | – | – | – | – | – |
| CC(=O)Oc1ccccc1C(=O)Nc1ncc([N+](=O)[O-])s1 | inactive | – | 14 µM (active) and 18.8 µM (active) | 1.29 µM (active) and 3.09 µM (active) | 24.8 µM (active) and 23.7 µM (active) | inactive | – | inactive | inactive | 140 nM (active) and 188 nM (active) | – | – | – | – | – | – |
| O=C(Nc1ccc(Cl)cc1)Nc1ccc(Cl)c(Cl)c1 | – | – | 12.1 µM (active) and 6.86 µM (active) and 18.8 µM (active) | – | 15.4 µM (active) | inactive | – | inactive | inactive | 3.06 µM (active) and 3.35 µM (active) | 17.2 µM (active) | 3.44 µM (active) and 4.22 µM (active) | 12.1 µM (active) and inactive | inactive | – | – |
| CCCc1c(OCCCCc2nn[nH]n2)ccc(C(C)=O)c1O | inactive | inactive | inactive | – | inactive | inactive | inactive | inactive | – | – | inactive | – | – | – | – | – |
| Cc1ccc(C(=O)c2cc(O)c(O)c([N+](=O)[O-])c2)cc1 | inactive | inactive | 43.3 µM (active) | 63.3 µM (active) and 34.7 µM (active) | – | inactive | – | inactive | – | – | – | – | 30.6 µM (active) | inactive | – | – |
| CCOCCOCCO | inactive | inactive | inactive | – | inactive | – | inactive | inactive | – | – | inactive | – | inactive | inactive | – | – |
| C[C@]12CC[C@H]3[C@@H](CCC4=CC(=O)CC[C@@]43C)[C@@H]1CC[C@@H]2C(=O)CO | inactive | inactive | inactive | inactive | inactive | inactive | inactive | – | – | – | inactive | inactive | inactive | inactive | – | – |
| Cc1c(C(N)=O)cc([N+](=O)[O-])cc1[N+](=O)[O-] | inactive | inactive | inactive | inactive | inactive | inactive | – | inactive | – | – | inactive | – | – | – | – | – |
| CC1=CC2C3CC(C=C3C)C2C1 (centres undefined) | inactive | inactive | inactive | inactive | inactive | inactive | – | inactive | – | – | inactive | inactive | inactive | inactive | – | – |
| O=C1OC2(c3cc(Br)c(O)c(Br)c3Oc3c2cc(Br)c(O)c3Br)c2c(Cl)c(Cl)c(Cl)c(Cl)c21 | inactive | 4.33 µM (active) | 6.12 µM (active) and 18.6 µM (active) | 40 µM (active) and 24.2 µM (active) | 19.4 µM (active) and 33.1 µM (active) | inactive | – | inactive | – | – | 13.7 µM (active) and 37.1 µM (active) | – | 10.9 µM (active) | inactive | – | – |
| Oc1ccc(O)cc1 | inactive | – | inactive | – | inactive | inactive | inactive | – | 17.1 µM (active) and 24.3 µM (active) and 10.6 µM (active) | inactive | – | – | – | – | inactive | inactive |
